Among all 2,400 compounds or so, about 180 (7.5%) were called active. Shown is part of a subset that was picked to be rich in actives. A number with no mark means an inactive call.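 Rule for the calls: active = readout below zero, meaning a drop past 3 SD under the dofetilide-free negative control mean; inactive = the rest.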

Sequence of Potassium voltage-gated channel subfamily KQT member 2 (Rattus norvegicus) (O88943 whole entry, looked up): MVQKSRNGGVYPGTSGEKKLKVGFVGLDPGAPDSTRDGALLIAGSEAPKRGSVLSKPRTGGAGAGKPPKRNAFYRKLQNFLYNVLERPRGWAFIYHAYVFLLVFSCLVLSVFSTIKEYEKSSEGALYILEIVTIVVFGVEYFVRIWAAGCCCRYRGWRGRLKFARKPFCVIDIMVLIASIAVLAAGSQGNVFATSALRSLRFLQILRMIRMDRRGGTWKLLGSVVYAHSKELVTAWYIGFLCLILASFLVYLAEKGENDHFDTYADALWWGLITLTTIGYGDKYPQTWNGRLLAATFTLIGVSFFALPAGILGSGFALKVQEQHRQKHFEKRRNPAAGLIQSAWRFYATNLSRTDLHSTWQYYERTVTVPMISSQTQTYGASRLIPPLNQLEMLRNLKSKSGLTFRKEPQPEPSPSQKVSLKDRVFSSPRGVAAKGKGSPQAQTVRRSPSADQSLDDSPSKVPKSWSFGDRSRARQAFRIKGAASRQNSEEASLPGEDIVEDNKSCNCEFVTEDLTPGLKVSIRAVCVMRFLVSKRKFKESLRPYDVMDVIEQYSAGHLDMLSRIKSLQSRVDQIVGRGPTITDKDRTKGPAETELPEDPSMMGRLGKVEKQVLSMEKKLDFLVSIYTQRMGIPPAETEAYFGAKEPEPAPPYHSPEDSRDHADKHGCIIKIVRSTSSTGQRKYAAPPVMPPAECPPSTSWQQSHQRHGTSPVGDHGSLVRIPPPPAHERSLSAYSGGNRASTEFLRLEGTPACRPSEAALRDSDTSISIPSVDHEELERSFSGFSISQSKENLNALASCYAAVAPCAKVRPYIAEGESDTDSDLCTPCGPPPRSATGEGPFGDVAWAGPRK

This assay concerns the target Potassium voltage-gated channel subfamily KQT member 2 (Rattus norvegicus) (UniProt O88943). Nature of the assay: rat KCNQ2 channel inhibition by compounds alone, confirmation, counter-screen for hERG block protector project, cell-based, CHO, FluxOR thallium flux (AID 1946). To be noted: CHO-KCNQ2 cells, FluxOR thallium flux fluorescence; at 10 µM; stronger effect = lower value; zero marks the 3-SD hit cutoff. (A counterscreen serves to expose hits that act by an unwanted route or on another target.)
Take `Fc1cccc2sc(Nc3nnc(-c4ccccc4)o3)nc12`: the activity change vs negative control is 109%.
Regarding `CCn1c(=S)[nH]c2c(c1=O)C(C)(C)Cc1ccccc1-2`, the activity change vs negative control was 49.8%.
With `O=C(O)c1cc(NN=C2c3ccccc3-c3ccccc32)ccc1Cl`, the activity change vs negative control was 63.8%.
Regarding `Cc1cccc(N2C(=O)C(O)=C(C(=O)c3cccs3)C2c2cccc(Oc3ccccc3)c2)n1` (stereo not drawn), the activity change vs negative control was 11.3%.
Regarding `C=CCn1c(O)c(N=NC(=S)Nc2ccc(OC)c(Cl)c2)c2ccccc21`, the activity change vs negative control is 18.3%.
Consider `COC(=O)c1ccc(C(=O)NC(=S)Nc2nc3c(s2)CCCC3)cc1`, for which the activity change vs negative control was 37.8%.
Regarding `CC(C)CN1C(=O)/C(=C/c2cccs2)NC1=S`, the activity change vs negative control was 113%.
As for `Cn1c(=O)cc(-c2ccccc2)c2ccccc21`, the activity change vs negative control is 2.7%.
As to `COC(=O)CNC(=S)NC(=O)c1ccc(C(C)(C)C)cc1`, the activity change vs negative control is 1.6%.
As to `Cc1ccc(/C=C(\NC(=O)c2ccccc2)C(=O)N2CCCCC2)cc1`, the activity change vs negative control is -1.3% (active).
As to `COC(=O)CSc1nnc(COc2ccc3ccccc3c2)o1`, the activity change vs negative control is 11.8%.
In the case of `Cc1snnc1C(=O)NC(=S)Nc1ccccc1`, the activity change vs negative control is 53.9%.
In the case of `COc1cc2c(cc1OC)C(c1ccc([N+](=O)[O-])cc1)N(C(C)=O)CC2` (stereo not drawn), the activity change vs negative control was -4% (active).
As for `O=C(CSc1nc2ccccc2o1)NCc1n[nH]c(=O)c2ccccc12`, the activity change vs negative control was 19.1%.
Take `CCCCNC(=S)NC(=O)c1ccc([N+](=O)[O-])cc1`: the activity change vs negative control was 46.5%.
To `CCNC(=O)C/C(C)=N/NC(=O)C(=O)Nc1ccc(CC)cc1` belongs 26.8%; to `O=C(O)C1C2CCC(O2)C1C(=O)Nc1ccc(F)c(Cl)c1` (stereo not drawn), 10.3%.
To `Cc1cccc(C(=O)NC(=S)NNC(=O)COc2c(C)cccc2C)c1` belongs -13.3% (active); to `Cc1cc(C)c2nc(NC(=O)CN3C(=O)NC4(CCCC4)C3=O)sc2c1`, 18.8%; to `Cc1ccc(-n2c(C)cc(C(=O)CN3CCOCC3)c2C)cc1`, 10.9%.
Consider `O=C(CNCC1CCCO1)N1CCCCCC1` (stereo not drawn), for which the activity change vs negative control was 8.2%.
On to `COc1ccc(-c2c(C)c3ccc(OCC(C)=O)cc3oc2=O)cc1`, for which the activity change vs negative control is 4.2%.
Take `Cc1nc(NCc2cccnc2)c2c3c(sc2n1)CC(C)CC3` (stereo not drawn): the activity change vs negative control was 49.7%.
For `Cc1ccccc1OCC(=O)NNC(=O)c1ccc2c(=O)n3c(nc2c1)CCC3`, the activity change vs negative control is -0.9% (active).
To `Cc1ccc(N/C=C/C(=O)c2cccs2)cc1` belongs 5%; to `CCOC(=O)/C(C)=N/NC(=O)c1ccc([N+](=O)[O-])cc1`, 40.5%.
For `COc1cc(C2c3c(n[nH]c3C)C(=O)N2c2ccc(C)cc2)ccc1O` (stereo not drawn), the activity change vs negative control is -5% (active).
On to `Oc1c(N=NC(=S)Nc2ccccc2F)c2ccccc2n1Cc1ccccc1F`, for which the activity change vs negative control was 10.9%.
